HEK cytotox: cytotoxic compounds in HEK 293 cells; HEK 293 viability, ATP luminescence (CellTiter-Glo), 48-72 h; Potency, µM (series often up to 115 µM), actives largely listed as inhibitors; actives 6.6% (n = 94,000); further: nearly all actives have a fitted effect of over 60% in size
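Pintool-delivered compounds were incubated with HEK 293 cells (250 cells/well) at 37 degree Celsius for 48 or 72 hr. ATP-dependent luminescence (CellTiter-Glo) then reported remaining viable cells.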
hNpr1 antagonist: blocks ANP-stimulated signaling of human Npr1 receptor; HEK293 hNpr1 GloSensor cGMP, ANP-stimulated luminescence; Potency, µM (series often up to 46.3 µM), usual class: inhibitors; actives 1.6% (n = 76,000); AID 1347048; calls by dose curve; further: nearly all actives have a fitted effect of over 60% in size
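HEK293 cells stably expressing human Npr1 and cGMP GloSensor pGS-40F, loaded 2 h with 2% GloSensor reagent, given compound 30 min at room temperature. Luminescence read before and 20 min after 0.1 nM hNppA.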
Luciferase inh: blocks purified firefly luciferase enzyme activity | Potency, µM (series often up to 115 µM), most hits filed as inhibitors | actives 2.5% (n = 76,000) | purified P. pyralis luciferase, luminescence, biochemical | AID 1347043; further: nearly all actives have a fitted effect of over 65% in size
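Purified P. pyralis luciferase (10nM final) in 50mM Tris acetate pH 7.5, 10mM Mg acetate, 0.01% Tween-20, 0.05% BSA with 10uM D-luciferin and 10uM ATP. Compounds titrated qHTS. Luminescence imaged on CCD.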
NIH3T3 tox: kills NIH 3T3 cells; NIH 3T3 viability, CellTiter-Glo ATP luminescence, 48-72 h; Potency, µM (titrated, usually from 96.7 µM), hits mostly inhibitors; actives 4.3% (n = 94,000); AID 1345082; further: nearly all actives have a fitted effect of over 55% in size
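Cytotoxicity is measured as loss of cellular ATP: NIH 3T3 cells (400/well) are exposed to compound for 48 or 72 hr at 37 °C, then CellTiter-Glo luminescence is imaged after 10 min at room temperature.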
Npr1 antag conf: hNpr1 antagonism, confirmation assay. shares compounds with hNpr1 antagonist. HEK293 hNpr1 cGMP GloSensor luminescence, ANP-stimulated. AID 1347044. Potency, µM (series often up to 57.6 µM), usual class: inhibitors. actives 76% (n = 1,400); calls by dose curve; further: nearly all actives have a fitted effect of over 70% in size
Npr2 selectivity: hNpr2 antagonism, selectivity versus Npr1. actives 67% (n = 1,400). HEK293 hNpr2 GloSensor cGMP luminescence, CNP-stimulated. Potency, µM (series often up to 57.6 µM), hits mostly inhibitors. AID 1347046. shares compounds with hNpr1 antagonist; calls by dose curve; further: nearly all actives have a fitted effect of over 70% in size
Target sequence (P20594 whole entry, looked up): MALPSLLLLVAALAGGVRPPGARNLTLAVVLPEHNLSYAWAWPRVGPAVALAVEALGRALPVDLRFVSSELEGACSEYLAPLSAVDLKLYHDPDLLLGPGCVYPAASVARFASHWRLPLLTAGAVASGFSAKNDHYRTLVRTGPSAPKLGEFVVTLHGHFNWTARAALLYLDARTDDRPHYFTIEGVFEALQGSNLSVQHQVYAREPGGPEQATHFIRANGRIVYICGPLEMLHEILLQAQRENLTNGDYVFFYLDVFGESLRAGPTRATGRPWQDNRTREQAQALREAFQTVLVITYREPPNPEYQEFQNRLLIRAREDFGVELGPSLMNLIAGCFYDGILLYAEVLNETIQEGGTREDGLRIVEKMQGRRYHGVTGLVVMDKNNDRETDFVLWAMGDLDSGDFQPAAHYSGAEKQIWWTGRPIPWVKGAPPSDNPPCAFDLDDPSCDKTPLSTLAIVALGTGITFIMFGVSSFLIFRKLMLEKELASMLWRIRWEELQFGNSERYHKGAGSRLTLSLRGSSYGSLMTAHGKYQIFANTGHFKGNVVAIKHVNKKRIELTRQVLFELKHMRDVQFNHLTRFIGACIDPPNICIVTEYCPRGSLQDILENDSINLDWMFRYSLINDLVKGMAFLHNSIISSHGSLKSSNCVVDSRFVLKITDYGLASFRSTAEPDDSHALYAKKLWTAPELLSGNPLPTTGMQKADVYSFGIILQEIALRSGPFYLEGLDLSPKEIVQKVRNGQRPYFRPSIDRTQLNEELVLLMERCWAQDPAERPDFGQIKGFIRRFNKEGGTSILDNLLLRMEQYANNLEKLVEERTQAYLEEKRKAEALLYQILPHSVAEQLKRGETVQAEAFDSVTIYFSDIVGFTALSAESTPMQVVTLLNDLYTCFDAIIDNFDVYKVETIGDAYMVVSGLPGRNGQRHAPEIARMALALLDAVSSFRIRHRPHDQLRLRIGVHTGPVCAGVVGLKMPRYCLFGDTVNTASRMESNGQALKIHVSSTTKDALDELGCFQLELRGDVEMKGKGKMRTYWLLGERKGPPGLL
FLuc counter: counter-screen for Npr1 antagonists: firefly luciferase inhibitors; Potency, µM (top dose mostly 57.6 µM), actives largely listed as inhibitors; shares compounds with hNpr1 antagonist; purified FLuc enzyme, luminescence, Km substrate; actives 0.7% (n = 1,400); AID 1347047
GloSensor ctrl: control cell line activity, Npr1 antagonist counter-screen; Potency, µM (highest dose often 57.6 µM), usual class: inhibitors; HEK293 GloSensor cGMP, SNP-stimulated, luminescence; actives 69% (n = 1,400); shares compounds with hNpr1 antagonist; AID 1347051; calls by dose curve; further: nearly all actives have a fitted effect of over 70% in size
Hits are given with their value; - = inactive; ? = inconclusive; . = not tested or not shown. This is a sample that favours compounds with a hit; in the whole collection about 11% have one here. Unless noted, the call rests on the fitted dose curve; in most records, active means well fitted curve in the direction sought with a large enough effect; inconclusive means small, poorly fitted or top-dose-only effect, or another doubt; inactive means no such curve, though single readings can be large; an effect the other way counts as inactive or inconclusive.

SMILES	HEK cytotox	hNpr1 antagonist	Luciferase inh	NIH3T3 tox	Npr1 antag conf	Npr2 selectivity	FLuc counter	GloSensor ctrl
CCc1cc(=O)n(CC(=O)Nc2ccc3c(c2)OCCO3)c(-c2cccc(F)c2)n1	?	?	-	?	?	-	-	?
CCOc1ccccc1NC(=O)N1CCC2(CC1)CC2c1noc(C)n1 (centres undefined)	-	.	.	-	.	.	.	.
CC(C)CNC(=O)c1nc2sccn2c1-c1cccc(C(F)(F)F)c1	-	.	.	-	.	.	.	.
Cc1ccccc1CC(=O)N1CCN(C(=O)c2nnn3c2COC(c2ccc(Cl)cc2)C3)CC1 (centres undefined)	28µM	14µM	-	35µM	19µM	22µM	-	19µM
COC(=O)C1=C(C)N(Cc2ccccc2F)C(=O)CC1c1ccccc1Cl (centres undefined)	?	-	-	?	.	.	.	.
COc1ccccc1N1CCN(C(=O)[C@@H]2Cc3c[nH]c4cccc(c34)[C@H](CC(C)C)N2)CC1	?	-	-	?	.	.	.	.
CC1(C)[C@H](Cc2cc(COc3ccccc3)on2)C[C@@H]1NC(=O)c1cccs1	?	39.8µM	-	39.8µM	35.3µM	39.6µM	-	31.4µM
O=C(c1ccoc1)N1CC(Oc2cccc(-c3nc(-c4ccccc4)no3)c2)C1	?	-	?	?	.	.	.	.
CCC(C)NC(=O)c1cc(-c2ccc(C(F)(F)F)cc2)nc2c1cnn2C (centres undefined)	-	.	.	?	.	.	.	.
O=C(c1ccc(Cl)cc1)N1CCNc2cnc(Nc3ccccc3)nc2C1	?	31.6µM	-	?	35.3µM	35.3µM	-	35.3µM
O=C(Nc1ccccc1)c1cc2n(n1)CC(c1ccc(Cl)cc1)OC2 (centres undefined)	?	13µM	-	-	?	?	-	?
CN(C(=O)c1ccc2c(c1)NC(C)(COc1cccnc1)CO2)c1ccccc1 (centres undefined)	?	3.16µM	-	-	3.53µM	4.98µM	-	3.14µM
COc1ccccc1C(=O)N1CCCN(c2cc(-c3ccc(Cl)cc3)[nH]n2)CC1	?	?	-	?	.	.	.	.
O=C(c1ccc(Cl)cc1Cl)N1CCN(c2cc(-c3cccs3)[nH]n2)CC1	44.7µM	10µM	-	8.91µM	24.3µM	19.3µM	-	21.7µM
Cc1ccccc1CC(=O)N1CCCN(c2cc(-c3ccc(Cl)cc3)[nH]n2)CC1	?	-	-	?	.	.	.	.
CC(=O)N1CC(CN2C(=O)c3c(c(C)nn3-c3ccccc3)C2C)C1 (centres undefined)	?	.	.	-	.	.	.	.
COc1cccc(S(=O)(=O)NCC2Cn3cccc3C(=O)N2C)c1 (centres undefined)	-	-	-	-	.	.	.	.
O=C(NCC1CN(C(=O)NCc2ccc(F)cc2)CC12CCCCC2)C1CC1 (centres undefined)	-	.	.	-	.	.	.	.
COC1CCN(C(=O)c2cnc3c(c2)N(Cc2ccccc2)CCC3)CC1	-	-	-	?	.	.	.	.
CN1CCC2(C1)CN(CC1CC1)c1ccc(C(=O)NC3COC3)cc12 (centres undefined)	?	-	-	-	.	.	.	.
COc1cccc(-c2noc(CC3CCN(C(=O)c4cccc(F)c4)CC3)n2)c1	?	6.3µM	-	?	6.1µM	6.9µM	-	4.8µM
Cc1cc(OCCN2CCOCC2)c(C)c2c1CC[C@@H]([C@H](C)C(=O)N1CCOCC1)C2	?	-	-	?	.	.	.	.
CN(Cc1cccnc1)c1ccc2ncc(Nc3ccc4c(c3)OCO4)n2n1	?	-	-	?	.	.	.	.
CC(C)NC(=O)N1CCC2(CC1)CN(C(=O)CCCN)Cc1ccccc1O2	-	.	.	-	.	.	.	.
O=C(Cc1ccccc1)N1CCCCCC1c1nnc(-c2ccccc2)o1 (centres undefined)	?	.	.	-	.	.	.	.
SMILES	HEK cytotox	hNpr1 antagonist	Luciferase inh	NIH3T3 tox	Npr1 antag conf	Npr2 selectivity	FLuc counter	GloSensor ctrl
COCC1CN(S(=O)(=O)c2ccc3c(c2)CCCC3)CC12CCNCC2 (centres undefined)	?	-	-	?	.	.	.	.
COc1ncccc1CN1CCC2(CC1)OC(=O)N(Cc1ccc(O)cc1)C2(C)c1ccccc1 (centres undefined)	?	-	-	?	-	?	-	-
Cn1cccc1C(=O)N1CCC(n2cc(-c3nc(-c4ccccc4)no3)nn2)CC1	?	-	?	?	.	.	.	.
CC(C)NC(=O)N[C@H]1C[C@@H](Cc2cc(CN3CCN(c4ccccc4)CC3)on2)C1(C)C	?	11µM	-	?	19µM	19µM	-	17µM
COc1ccc(CN2C[C@H]3CN(Cc4ccc5c(c4)OCCO5)CCN3C2=O)cc1	?	10µM	-	?	14µM	16µM	-	14µM
CCc1noc(-c2cn(C3CCN(C(=O)c4cccc5[nH]ccc45)CC3)nn2)n1	?	-	-	-	.	.	.	.
CC(C)c1ccc(CNC(=O)C2CCN(c3cc(C(F)(F)F)ncn3)CC2)cc1	?	12.6µM	-	?	24.3µM	21.7µM	-	21.7µM
Cc1cc(=O)n(CC(=O)Nc2ccc(Br)cc2F)c(N2CCc3ccccc3C2)n1	?	?	-	?	-	?	-	-
COC(=O)CCC(=O)N[C@H]1CO[C@H]2[C@@H]1OC[C@H]2OCc1ccccc1	-	-	-	-	.	.	.	.
CC1(C)[C@H](Cc2cc(COC(=O)c3cccs3)on2)C[C@@H]1NC(=O)c1cccs1	?	25.1µM	-	?	35.3µM	35.3µM	-	39.6µM
O=C(Cc1c[nH]c2ncc(-c3ccc(F)c(Cl)c3)cc12)NCc1cccnc1	?	22µM	-	?	40µM	31µM	-	28µM
C#CCNC(=O)C1CCCN1Cc1ccc(-c2cncnc2)cc1 (centres undefined)	-	.	.	-	.	.	.	.
Cn1ccnc1CNC(=O)C[C@@H]1C[C@H]2O[C@H](CNC(=O)NC3CCC3)[C@@H](O)[C@H]2O1	-	-	-	-	.	.	.	.
COc1cccc(CNCC2(COc3ccccc3)C[C@@H](O)[C@@H](O)C2)c1 (some centres undefined)	?	-	-	?	.	.	.	.
O=C(c1cnc2n[nH]c(-c3ccccc3)c2n1)N1CCOCC1	?	-	-	?	.	.	.	.
CCOc1ccc(C(=O)N2CCN(c3cc(-c4ccc(Cl)cc4)[nH]n3)CC2)cc1OCC	20µM	2.24µM	-	22.4µM	7.69µM	13.7µM	-	9.68µM
COc1ccc(-c2noc(CC3CCN(C(=O)Cc4ccc(OC)c(Cl)c4)CC3)n2)cc1	?	13µM	-	?	24µM	24µM	-	17µM
